The nature of the experiment: NCI Yeast Anticancer Drug Screen. Data for the wt1 strain (AID 149).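 Further: 0% = growth of vehicle-treated wt1 cultures.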 As to conditions: S. cerevisiae wt1 strain (SPY 50644) growth inhibition, active compounds read high. On the procedure: Growth inhibition of yeast strains with defined genetic alterations is measured as a screen for potential anti-cancer activity. Selected strains with alterations in DNA damage repair or cell cycle control were exposed to compounds and growth inhibition was measured relative to vehicle treated controls. The strain used in this assay is wt1

SMILES strings stand for the structures. Compounds without any hit were thinned out: in the full panel of roughly 79,000, 15% have a hit. Values without a mark were called inactive. Calls of active or inactive are those of the source. No stated cut-off is given here; in the data, active means growth inhibition above about 70%; inactive means the rest.

`CN(N=O)C(=O)N[C@@H](C=O)[C@@H](O)[C@H](O)[C@H](O)CO`: the growth inhibition is 0% (at 1.2 µM); -1% (at 3.7 µM); 0% (at 11.0 µM); -1% (at 33.0 µM); 20% (at 100.0 µM).

For `N#C/C(=C/c1c(Cl)cccc1Cl)C(N)=O`, the growth inhibition reads like this: (at 1.2 µM) 13%; (at 3.7 µM) 13%; (at 11.0 µM) 10%; (at 33.0 µM) 47%; (at 100.0 µM) 96% (active).

As for `CC(=O)N1C(=O)/C(=C\C(=O)c2ccc([N+](=O)[O-])cc2)c2ccccc21`, the growth inhibition (at 1.2 µM) is -10%; the growth inhibition (at 3.7 µM) was -15%; the growth inhibition (at 11.0 µM) is 21%; the growth inhibition (at 33.0 µM) is 77% (active); the growth inhibition (at 100.0 µM) was 97% (active).

As to `O=C(NCCCCCN1CCC2(CCCCC2)CC1)C(C1CCCCC1)C1CCCCC1`, the growth inhibition is, setting by setting: (at 1.2 µM) -63%; (at 3.7 µM) -5%; (at 11.0 µM) 6%; (at 33.0 µM) 85% (active); (at 100.0 µM) 98% (active).

Consider `O=C1c2ccccc2C(=O)c2cc(S(=O)(=O)Nc3ccccc3)ccc21`, for which the growth inhibition (at 1.2 µM) was 5%; the growth inhibition (at 3.7 µM) is 9%; the growth inhibition (at 11.0 µM) is 8%; the growth inhibition (at 33.0 µM) is 9%; the growth inhibition (at 100.0 µM) was 4%.

On to `Nc1nc2c(c(=O)[nH]1)NC(CCNc1ccc(C(=O)O)cc1)CN2` (stereo not given), for which the growth inhibition (at 1.2 µM) is 1%; the growth inhibition (at 3.7 µM) is 1%; the growth inhibition (at 11.0 µM) was 2%; the growth inhibition (at 33.0 µM) was 1%; the growth inhibition (at 100.0 µM) is -1%.

As to `NNC(=S)Nc1cccc(Cl)c1`, the growth inhibition is -8% (at 1.2 µM); -8% (at 3.7 µM); -14% (at 11.0 µM); 14% (at 33.0 µM); 86% (active) (at 100.0 µM).

Regarding `O=Nc1ccc(Nc2ccccc2)cc1`, the growth inhibition was -33% (at 1.2 µM); -26% (at 3.7 µM); -13% (at 11.0 µM); 28% (at 33.0 µM); 97% (active) (at 100.0 µM).
